# Compound activity from PubChem BioAssay.
# Hits are enriched below; roughly 2.4% of the tested compounds scored in any of these assays.
# ATXN viability: reduces viability in counter-screen for ATXN expression inhibitors | S2 cells (HEK-293 line with an ATXN2-luciferase reporter) viability, CellTiter-Fluor protease fluorescence, 24 h | Potency, µM (series often up to 56.7 µM), most hits filed as cytotoxic | hit rate 0.49% among 400,000; further: nearly all actives have a fitted effect of over 40% in size
# HepG2 tox-1: HepG2 cytotoxicity, counter-screen for TGF-b inhibitors | Potency, µM (highest dose often 46.1 µM), without a hit: at the top dose activity change, negative = cytotoxicity, usual class: cytotoxic | HepG2 CAGA-GFP viability, ATP luminescence, 18 h | hit rate 0.76% among 410,000
#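 CellTiter-Glo luminescence gave cytotoxicity after 18 hours at 37 degrees C. The cells were HepG2 CAGA-GFP in 1% FBS DMEM, stimulated with 500 pg/mL TGF-beta after compound addition. %Activity was normalised to no-cell wells (complete cell-killing) and DMSO (no toxicity), and curves were fitted and classified.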
# TGFb SMAD3 inh: TGF-b pathway inhibition; HepG2 CAGA-GFP TGF-b/SMAD3 reporter, GFP fluorescence, 18 h; TGF-beta stimulated, 500 pg/mL final; Potency, µM (highest dose often 46.1 µM), for the others: at the highest dose activity, negative = inhibition, actives largely listed as inhibitors; hit rate 1.2% among 410,000; AID 588855; further: on the % scale 0 is the no-effect control and ±100 the full control effect; nearly all actives have a fitted effect of over 65% in size
#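 GFP signal (ex488/em500-530) from TGF-beta-stimulated HEPG2 CAGA-GFP cells, 500 pg/mL final, 18 h at 37 degrees C in DMEM plus 1% FBS, normalized to unstimulated and DMSO-stimulated controls.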
# ATXN2 expr inh: inhibitors of ATXN2 expression; HEK-293 ATXN2-luciferase reporter, luminescence, 24 h; Potency, µM (doses to about 57 µM), for the others: top-dose activity change, negative = inhibition, actives largely listed as inhibitors; hit rate 0.72% among 360,000; further: on the % scale 0 is the no-effect control and ±100 the full control effect; nearly all actives have a fitted effect of over 55% in size
#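 qHTS (up to 57 uM final) was run with 24 h compound exposure of reporter cells at 37 °C. Each well was multiplexed: SteadyGlo luminescence measured ATXN2-luciferase expression after a fluorogenic Gly-Phe-AFC viability readout (25 uM final).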
# Anesthetic bind: candidate novel general anesthetic via apoferritin binding; Potency, µM (highest dose often 77.5 µM), for the others: top-dose activity change, negative = displacement, actives largely listed as inhibitors; AID 485281; P02791; hit rate 0.074% among 350,000; apoferritin/1-aminoanthracene competitive binding, fluorescence; further: on the % scale 0 is the no-effect control and ±100 the full control effect; nearly all actives have a fitted effect of over 20% in size
# Target sequence (P02791 2-175 limits assumed): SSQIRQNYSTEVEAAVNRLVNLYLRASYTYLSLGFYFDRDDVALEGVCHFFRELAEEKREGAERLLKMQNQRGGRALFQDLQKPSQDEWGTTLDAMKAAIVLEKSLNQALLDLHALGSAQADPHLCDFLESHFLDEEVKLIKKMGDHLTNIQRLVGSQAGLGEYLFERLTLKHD
#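 Read-out: endpoint 1-AMA fluorescence, excitation 380 nm and emission 535 nm, after compounds sit 10 min at room temperature with 10 uM horse-spleen apoferritin in 50% saturated 1-AMA/PBS. Values come from four-parameter Hill fits.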
# TGFb CAGA inh: TGF-b pathway inhibition, cherry-pick retest. shares compounds with TGFb SMAD3 inh. HepG2 CAGA-GFP TGF-b reporter, GFP fluorescence, 18 h; cells stimulated with TGF-beta, 500 pg/mL. Potency, µM (titrated, usually from 46.1 µM), for the others: at the highest dose activity, negative = inhibition, hits mostly inhibitors. hit rate 63% among 1,600. AID 720534; further: on the % scale 0 is the no-effect control and ±100 the full control effect; nearly all actives have a fitted effect of over 65% in size
# HepG2 tox-2: HepG2 cytotoxicity, TGF-b inhibitor counterscreen. hit rate 27% among 1,600. Potency, µM (series often up to 46.1 µM), inactives show at the highest dose activity, negative = cytotoxicity, most hits filed as inhibitors. AID 720535. shares compounds with TGFb SMAD3 inh. HepG2 CAGA-GFP viability, ATP luminescence, 18 h; cells stimulated with TGF-beta, 500 pg/mL; further: on the % scale 0 is the no-effect control and ±100 the full control effect; nearly all actives have a fitted effect of over 70% in size
# TGFb CCL64 inh: blocks TGF-b signaling in CCL64 reporter cells; shares compounds with TGFb SMAD3 inh; AID 720536; Potency, µM (top dose mostly 46.1 µM), for inactives: top-dose activity, negative = inhibition, usual class: inhibitors; hit rate 41% among 1,600; CCL64 CAGA-GFP reporter, TGF-b stimulated, GFP fluorescence, 18 h; further: nearly all actives have a fitted effect of over 65% in size
# TGFb COP inh: blocks TGF-b signaling in HepG2 COP reporter; hit rate 3% among 1,600; Potency, µM (titrated, usually from 46.1 µM), for inactives: at the top dose activity, negative = inhibition, actives largely listed as inhibitors; HepG2 COP-GFP TGF-b reporter, GFP fluorescence, 18 h; cells stimulated by added recombinant TGF-beta; shares compounds with TGFb SMAD3 inh; further: nearly all actives have a fitted effect of over 70% in size
# * marks the source's active call; other numbers are inactive results; i = inactive; u = inconclusive; x = no result given. The call rests on the fitted dose curve; in most records, active means well fitted curve in the direction sought with a large enough effect; inconclusive means small, poorly fitted or top-dose-only effect, or another doubt; inactive means no such curve, though single readings can be large; an effect the other way counts as inactive or inconclusive. Potency means the concentration at half of the fitted maximal effect.
SMILES,ATXN viability,HepG2 tox-1,TGFb SMAD3 inh,ATXN2 expr inh,Anesthetic bind,TGFb CAGA inh,HepG2 tox-2,TGFb CCL64 inh,TGFb COP inh
Cc1ccc(-n2[nH]c(=O)c(-c3ccccn3)c2C)cc1,i,-17.8%,2.5%,1.78µM*,-16.0%,x,x,x,x
CC(C)(C)c1ccc(N/N=C(\C#N)S(=O)(=O)C(C)(C)C)cc1,u,-43.4%,u,-31.5%,u,x,x,x,x
O=C(Nc1ccc(N2CCN(c3ncccc3C(F)(F)F)CC2)nc1)c1cccs1,u,-56.3%,3.98µM*,33.6µM*,-17.8%,u,u,u,79.4%
COc1cc(OC)c2ccc(=O)oc2c1C(CCN1CCOCC1)c1ccc2c(c1)OCO2 (stereo not given),8.91µM*,-26.8%,-20.4%,-7.8%,-5.4%,x,x,x,x
Cc1nc(-c2ccc(S(=O)(=O)N3CCN(C4c5ccccc5-c5ccccc54)CC3)s2)cs1,i,4.9%,0.9%,-12.6%,-15.0%,x,x,x,x
CC1=C(C(=O)N(C(C)C)C(C)C)CC(CC(=O)NCCCCc2ccccc2)C(=O)N1Cc1ccc(F)cc1 (stereo not given),u,2.6%,7.94µM*,u,x,u,-6.0%,23.1µM*,-4.3%
O=C(CCC(=O)N1CCSc2ccccc21)NCc1cccc(Cl)c1,i,-19.0%,u,-8.1%,7.8%,u,-8.4%,6.9%,-1.4%
CSc1ccc(CCNC(=O)CCc2nnc3ccc(N4CCOCC4)nn23)cc1,i,-16.0%,-2.2%,1.3%,-14.2%,x,x,x,x
COc1cccc(/C=N/Nc2ccc([N+](=O)[O-])cn2)c1O,u,i,0.794µM*,8.91µM*,6.1%,1.64µM*,u,u,22.7%
Clc1ccccc1Nc1nc(-c2ccncc2)nc2ccccc12,i,-54.9%,-10.4%,-35.3%,8.6%,-13.5%,23.1µM*,u,52.4%
Cc1sc2ncnc(N3CCC(C(=O)Nc4nc(-c5cccs5)cs4)CC3)c2c1C,u,-1.2%,u,40.8%,x,7.31µM*,u,u,26.7%
Cc1ccc2c(c1)ncc[n+]2CC(=O)c1ccc(Cl)cc1Cl,x,-4.4%,6.7%,x,x,x,x,x,x
CC1=NNC(=O)/C1=C\c1cn(-c2ccccc2)nc1-c1ccc(F)cc1,x,-84.5%,3.98µM*,7.52µM*,-20.5%,x,x,x,x
CN(C)c1ccc(/C=C/c2ccnc3c([N+](=O)[O-])cccc23)cc1,x,-39.7%,-2.4%,x,x,x,x,x,x
CCOc1cc(/C=C\[N+](=O)[O-])ccc1OCC(=O)Nc1ccccc1C,u,8.91µM*,7.94µM*,x,-21.1%,2.91µM*,8.2µM*,2.91µM*,u
O=C(NC(=S)Nc1cccc(Cl)c1Cl)C1CC1,i,-24.3%,1.26µM*,43.2%,u,1.84µM*,3.66µM*,14.6µM*,63.0%
CCCCC(=O)Nc1cc(-c2cn3cccnc3n2)ccc1C,x,-10.6%,17.6%,x,38.7%,x,x,x,x
COc1ccccc1OCCSc1nc(-c2ccc(C(C)(C)C)cc2)nc2cc(=O)[nH]n12,u,-54.6%,u,u,u,x,x,x,x
CCOC(=O)c1ccccc1NC(=O)CSc1nc2ncccc2[nH]1,x,-0.6%,-15.9%,x,-11.0%,x,x,x,x
COc1ccccc1C1CN(CC(=O)N[C@H]2CCCCNC2=O)Cc2ccccc2O1 (stereo not given in full),i,x,x,x,x,x,x,x,x
COc1cccc(-c2cnc3c(NC=O)cc(-c4ccc(S(C)(=O)=O)cc4)cn23)c1,i,-3.3%,1.78µM*,-20.6%,x,4.61µM*,-29.5%,2.06µM*,30.9%
Fc1ccc(CN2CCN(C(=S)NCCc3ccccc3)CC2)c(Cl)c1,i,-29.9%,7.94µM*,-19.0%,0.5%,u,-29.9%,u,10.8%
ON=C1c2ccccc2-c2ccc(F)cc21,i,-15.7%,1.58µM*,10.5%,x,9.2µM*,u,-24.3%,54.6%
CC(=O)Nc1cccc(-c2cc(NC=O)c3ncc(-c4cccc(C(C)=O)c4)n3c2)c1,i,23.3%,2.82µM*,-26.7%,x,6.51µM*,u,u,30.3%
O=C(O)CNC(=O)C1CCCN1C(=O)CNC(=O)OCc1ccccc1 (stereo not given),i,4.1%,14.8%,2.2%,14.2%,x,x,x,x
SMILES,ATXN viability,HepG2 tox-1,TGFb SMAD3 inh,ATXN2 expr inh,Anesthetic bind,TGFb CAGA inh,HepG2 tox-2,TGFb CCL64 inh,TGFb COP inh
CC1(C)CC(=O)C2=C(C1)N(c1ccc(Cl)cc1)C(=O)C2(O)C(F)(F)F (stereo not given),i,-28.4%,u,0.5%,4.4%,x,x,x,x
CC(=O)c1c(C)oc2c1C(=O)c1ccccc1C2=O,u,-92.0%,7.94µM*,u,0.9%,x,x,x,x
Cc1cccc(NC(=O)CSc2ccc(-c3ccccn3)nn2)c1,x,-9.4%,u,x,u,x,x,x,x
CCOc1ccc(-n2cc(C(=O)c3cc(Cl)ccc3O)cc(C#N)c2=O)cc1,x,-22.2%,12.6µM*,-27.4%,u,-81.2%,u,u,53.1%
CNc1c(Br)cc(C(O)C2=CCc3ccccc32)cc1Br (stereo not given),x,-36.7%,-24.7%,x,x,x,x,x,x
CC(C)c1ccc(CN2CCN(C(=O)CSc3nnnn3C3CC3)CC2)cc1,i,-35.3%,u,-33.7%,x,-22.1%,-21.6%,1.0%,7.8%
CCOc1ccccc1CNC(=O)c1ccc(Sc2ccc(Cl)cc2)c(NC(C)=O)c1,i,-1.3%,u,2.1%,-10.7%,u,-26.1%,u,-2.9%
Cc1cc(C)c(NS(=O)(=O)c2cc(-c3cnc(C4CC4)o3)ccc2C)c(C)c1,i,-23.2%,6.8%,9.0%,41.5%,x,x,x,x
